Screens as filed in PubChem BioAssay.
NPC1 prom act: activators of NPC1 promoter. Potency, µM (titrated, usually from 9.22 µM), actives largely listed as activators. Huh7 NPC1 promoter luciferase reporter, 24 h. 320,000 compounds, 2.4% hits; further: nearly all actives have a fitted effect of over 60% in size
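Stable NPC1-promoter luciferase Huh7 line; cpd (DMSO) 24 h, 37 °C, 5% CO2; Amplite luciferase reagent 10 min RT; luminescence readout. qHTS format.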
FLuc modulator: counter-screen for miR-21 project: firefly luciferase inhibitors or activators. 360,000 compounds, 6.9% hits. purified FLuc, Km substrates, luminescence inhibition. Potency, µM (doses to about 57.5 µM), actives largely listed as inhibitors. AID 588342. P08659; further: nearly all actives have a fitted effect of over 55% in size
Target sequence (P08659 whole entry, looked up): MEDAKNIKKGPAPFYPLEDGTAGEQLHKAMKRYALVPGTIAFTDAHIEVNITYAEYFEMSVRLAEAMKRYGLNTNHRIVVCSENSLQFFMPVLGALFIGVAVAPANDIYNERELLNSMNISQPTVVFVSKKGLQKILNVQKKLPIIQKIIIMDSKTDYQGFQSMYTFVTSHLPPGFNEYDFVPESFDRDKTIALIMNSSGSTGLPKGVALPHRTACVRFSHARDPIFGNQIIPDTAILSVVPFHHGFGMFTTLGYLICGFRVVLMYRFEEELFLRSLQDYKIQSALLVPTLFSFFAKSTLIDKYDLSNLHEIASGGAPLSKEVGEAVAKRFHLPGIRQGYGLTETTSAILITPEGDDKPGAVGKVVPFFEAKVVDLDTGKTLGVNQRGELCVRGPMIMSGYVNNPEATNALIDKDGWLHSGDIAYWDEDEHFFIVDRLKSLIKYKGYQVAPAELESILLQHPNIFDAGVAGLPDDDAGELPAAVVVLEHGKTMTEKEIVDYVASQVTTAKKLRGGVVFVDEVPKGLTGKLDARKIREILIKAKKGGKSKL
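Biochemical qHTS of compounds, final roughly 60 µM downward over six points, against 10 nM purified firefly luciferase using Km concentrations of substrates (10 uM D-luciferin, 10 uM ATP) in Tris acetate pH 7.5 buffer; luminescence output.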
SMN2 splice up: SMN2 splice variant enhancement | HEK293 SMN2-luciferase splicing reporter, luminescence, 30-36 h | Potency, µM (titrated, usually from 46.1 µM), actives largely listed as activators | 210,000 compounds, 2.8% hits; further: nearly all actives have a fitted effect of over 55% in size
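HEK293 cells carry an SMN2 […]–luciferase reporter in which exon 7 inclusion puts luciferase in frame. Cells were plated 10-12 h before compound addition, then incubated 30-36 h at 37C. ONE-Glo luminescence was read; sodium butyrate at 4.5 mM final served as control.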
ELG1 DNA repair: inhibitors of ELG1-dependent DNA repair in HEK293T cells; Potency, µM (titrated, usually from 46.1 µM), hits mostly inhibitors; 330,000 compounds, 2.3% hits; HEK293T ELG1-luciferase reporter, luminescence, 16 h; DNA damage induced by 5-fluorouridine; further: nearly all actives have a fitted effect of over 55% in size
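In this reporter screen, reduction of luminescence relative to DMSO vehicle indicated activity. Compounds and 5-fluorouridine were added together to 2,000 cells per well, incubated for 16 hr at 37 °C, then developed with ONE-Glo.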
Rab9 prom act: activates the Rab9 promoter. Huh7 Rab9 promoter-luciferase reporter, luminescence, 24 h. Potency, µM (series often up to 9.22 µM), usual class: activators. 320,000 compounds, 2.8% hits; further: nearly all actives have a fitted effect of over 60% in size
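Steps: seed 1500 Huh7 Rab9-luc cells per well, rest 2 h at 37 °C; add compound in DMSO; incubate 24 h; add luciferase reagent, 10 min ambient; read luminescence.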
ELG1 genotoxic: induces genotoxicity in HEK293T cells with luciferase-tagged ELG1; HEK293T ELG1-luciferase reporter, luminescence, 16 h; Potency, µM (top dose mostly 46 µM), usual class: activators; 330,000 compounds, 1.3% hits; further: nearly all actives have a fitted effect of over 60% in size
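HEK293T cells expressing luciferase-tagged ELG1 were exposed to compound or DMSO vehicle for 16 hr at 37 °C and 5% CO2. Luciferase activity was then measured with ONE-Glo after 30 min at room temperature.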
A number is an active result; 0 = inactive; ? = inconclusive; - = no result given; [ ] = another dose, or the depositor's remark. Compounds with a hit are over-represented: about 9.2% of the library has one in this group of screens. The call rests on the fitted dose curve; in most records, active means well fitted curve in the direction sought with a large enough effect; inconclusive means small, poorly fitted or top-dose-only effect, or another doubt; inactive means no such curve, though single readings can be large; an effect the other way counts as inactive or inconclusive.

SMILES | NPC1 prom act | FLuc modulator | SMN2 splice up | ELG1 DNA repair | Rab9 prom act | ELG1 genotoxic
CCc1ccc(NC(=O)c2ccc(C3SCC(=O)N3CCc3ccccc3)cc2)cc1 (stereo unspecified) | 0 | 0 | 0 | 10µM | 0 | 0
COc1ccc(NC(=O)n2nc(OC(=O)c3cccs3)cc2N)cc1 | 0 | 17µM | - | ? | 0 | ?
Cc1c(-c2nsc(NC(=O)c3ccccc3)n2)nnn1-c1ccc(C(F)(F)F)c(Cl)c1 | - | 0 | 0 | - | - | -
CCN(CC)C1=CC(=[N+]2CCCC2)CC(C)(C)C1 | 0 | 0 | 0 | 0 | 0 | 0
COc1ccc2occ(C(=O)c3cccs3)c2c1 | ? | 6µM | 0 | ? | ? | 6.5µM
O=C1c2ccccc2C(=O)N1CCOc1ccccc1Br | 0 | 24µM | - | ? | ? | ?
CCS(=O)(=O)c1ccc(O)c(NC(=O)COc2ccc(OC)cc2)c1 | 0 | ? | 0 | 0 | 0 | 0
COc1ccc(Cc2nc(-c3ccc(-n4cccc4)cc3)no2)cc1OC | 0 | 0 | 0 | ? | 0 | 13µM
COc1ccccc1COC(=O)N/C=C/c1ccco1 | ? | 15µM | ? | 0 | ? | 0
Cc1ccc(-c2nnc(SCC(=O)Nc3ccc4c(c3)oc3ccccc34)n2C)c(Cl)c1 | 0 | 9.5µM | 0 | 18µM | 0 | 0
COc1ccc(NC(=O)N(C)C[C@H]2Oc3ccc(NC(=O)C4CC4)cc3CC(=O)N([C@@H](C)CO)C[C@@H]2C)cc1 | - | - | - | 0 | - | 0
CCOc1ccc(NC2=C(Cl)C(=O)N(Cc3ccccc3)C2=O)cc1 | 0 | 0 | - | 0 | 0 | 0
CCC(CC)C(=O)Nc1ccc2nc(SCC(=O)N3c4ccccc4CC3C)sc2c1 (stereo unspecified) | - | 0 | - | - | - | -
NS(=O)(=O)c1ccc(NC(=O)COC(=O)COc2ccc3ccccc3c2)cc1 | 0 | ? | 0 | 0 | 0 | 0
CCOC(=O)/C(C#N)=C\c1cn(C)c2ccccc12 | 0 | 0 | - | 5.8µM | 0 | 0
CCOC(=O)C1CCCN(C(=O)c2cccc(S(=O)(=O)N(C)c3ccc(C)cc3)c2)C1 (stereo unspecified) | 0 | 0 | - | 0 | 0 | 0
CCCOc1ccc(/C=N/NC(=O)c2ccc3c(c2)OCO3)c(OCCC)c1 | 0 | 0 | - | 0 | 0 | 0
O=C1C=C(NCCN2CCOCC2)C(=O)c2cnccc21 | 0 | 0 | 0 | 4.11µM | 0 | 0
O=C(OCc1nc2ccccc2s1)c1ccccc1O | 0 | 8.49µM | 0 | ? | 0 | ?
O=C(Nc1nc(=S)ss1)c1ccc(Cl)cc1Cl | ? | 15µM | ? | ? | ? | 0
O=C(CN1CCCC1)Nc1ccccc1C(=O)c1ccccc1 | 0 | 0 | - | 0 | 0 | 0
COc1ccccc1N(C)S(=O)(=O)c1ccc(C(=O)Nc2ncc(C)s2)cc1 | 0 | - | - | ? | 0 | 0
Cc1cc2cc3c(cc2nc1SCC(=O)O)OCCO3 | 0 | 0 | 0 | 0 | 0 | 0
CCOc1ccccc1NC(=O)c1cn(C2CCCC2)c(=O)c2c1c1ccccc1n2C | - | 0 | - | - | - | -
NCCC[C@@H](CC(=O)N[C@@H]1CCNC[C@H]1C(=O)N[C@H](CC(=O)N[C@@H](CCC(=O)O)CC(=O)O)Cc1c[nH]c2ccccc12)NC(=O)C[C@H](Cc1ccccc1)NC(=O)[C@@H]1CNCC[C@H]1N | - | - | 0 | - | - | -
SMILES | NPC1 prom act | FLuc modulator | SMN2 splice up | ELG1 DNA repair | Rab9 prom act | ELG1 genotoxic
Cc1ccc(C)c(OCC(=O)NCC(C)C)c1C | 0 | 0 | 0 | 0 | 0 | 0
COc1ccc(N(C(=O)/C=C\C(=O)Nc2ccc(Cl)cc2)C(C(=O)NCc2ccco2)c2ccc(C)cc2)cc1 (stereo unspecified) | - | 0 | - | - | - | -
CCn1nnnc1SCC(=O)Nc1nc2ccc(OC)cc2s1 | 0 | 12µM | 0 | ? | 0 | 0
Cc1cc(C)cc(-n2c(SCC(=O)N3CCc4ccccc43)nc3c([nH]c4ccccc43)c2=O)c1 | - | 0 | - | - | - | -
CCCOc1cccc(-c2nnc(NC(=O)c3ccco3)s2)c1 | 0 | 27µM | - | 0 | 0 | ?
COC(=O)CCC(=O)c1oc2ccc(Br)cc2c1N | 0 | 7.57µM | 0 | ? | 0 | ?
COC(=O)N[C@H](C[N+](=O)[O-])c1cccc(C)c1 | - | - | 0 | - | - | -
CCn1c(C(=O)N2CCCC(C(=O)NCCc3ccc(C)cc3)C2)cc2sccc21 (stereo unspecified) | 0 | 0 | 0 | 18µM | 0 | 0
CCOc1ccc(CCNC(=O)CCS(=O)(=O)c2ccc(OC)cc2)cc1OCC | 0 | 0 | 0 | 0 | 0 | 0
O=C(CCCN1C(=O)/C(=C\c2ccccc2)SC1=S)Nc1ccc(C(=O)O)cc1 | 0 | 17µM | - | 0 | 0 | 0
COc1ccc(OC)c(NC(=O)COC(=O)CC2CCCCC2)c1 | - | - | - | 0 | - | 0
COc1cccc(-c2ccc(SCC(=O)NC3CCCCC3)nn2)c1 | 0 | 15.1µM | - | 0 | 0 | 0
O=C(Nc1ccc(OCC(=O)N2CCOCC2)cc1)c1ccccc1F | 0 | 4.78µM | - | ? | 0 | 0
Cc1c(/C(O)=C2\C(=O)C(=O)N(CCN(C)C)C2c2ccccc2)cnn1-c1ccccc1 (stereo unspecified) | 0 | 17µM | - | ? | 0 | ?
CCOc1ccc(NC(=O)Cn2nnc(C(=O)NCCc3ccc(OC)c(OC)c3)c2N)cc1 | 0 | 0 | 0 | 0 | 0 | 0
COc1cccc(/C=C/C(=O)Nc2ccc3[nH]c(=O)[nH]c3c2)c1 | 0 | 9.53µM | ? | 0 | 0 | 0
COCCN(C(=O)c1ccccc1F)c1nc(-c2ccc(OC)cc2)cs1 | ? | ? | - | 0 | 0 | 0
c1ccc2sc(SCSc3nc4ccccc4s3)nc2c1 | 0 | ? | 0[9.22 µM] | ? | 0 | 0
CN(C)CCCN(C(=O)c1sc2ccccc2c1Cl)c1nc2ccc(F)cc2s1 | 0 | 4.8µM | 18µM | ? | 0 | ?
N#Cc1c(-c2ccccc2Cl)noc1/C=C/Nc1ccc(C(=O)O)cc1 | 0 | 23.9µM | - | 0 | 0 | 0
O=C(NNc1nc(-c2ccccc2)cs1)c1ccccc1 | 0 | ? | 0 | ? | 0 | 0
Cc1ccccc1-n1c(C)cc(/C=C(\C#N)C(=O)NCC2CCCO2)c1C (stereo unspecified) | 0 | 0.95µM | 0 | ? | ? | 10µM
COc1ccc(S(=O)(=O)Nc2cc3c4c(c2)CCN4C(=O)CC3)cc1 | 0 | 0 | - | ? | 0 | ?
COC(=O)c1cc(-c2ccc(Br)cc2)c2c(=O)n(C)c(=O)n(C)c2n1 | 0 | 0 | - | 0 | 0 | 0
CCCCN(C)C(=O)c1cc2cc3ccc(OC)cc3nc2s1 | 0.501µM | 0.757µM | 6.31µM | ? | 0.447µM | ?
Cc1ccc(-c2cn3nc(-c4ccccc4)c(-c4ccccc4)nc3n2)cc1 | 0 | 0 | - | 0 | 0 | 0
CCCc1ccc2oc(C(=O)NCCCN3CCOCC3)c(C)c2c1 | 0 | 13.5µM | - | ? | 0[1.84 µM] | ?
CCN(CC(=O)NCCCn1ccnc1)S(=O)(=O)c1ccc(C)cc1 | 0 | 0 | - | 0 | 0 | 0
NNC(=O)c1ccc(Cn2cc(Cl)cn2)cc1 | 0 | 0 | 0 | ? | 0 | 0
